This is part of a sample that, as a whole, favours compounds with a hit. Of some 83,000 tested, about 20% had one in any assay.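 Assay: single dose, 48 h. Readout: percent growth (0 = no net growth; negative = cell death). Active: <10.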 Activity calls are given as the source filed them.
What was measured:
Experiment in all cases: NCI-60 one-dose screen, 48 h (100 = growth as untreated, 0 = no growth, -100 = all killed)
Conditions in all cases: 10 µM unless noted
SK-MEL-2 melanoma = system: SK-MEL-2 melanoma
EKVX NSCLC = system: EKVX NSCLC
SN12C renal = system: SN12C renal
UO-31 renal = system: UO-31 renal
TK-10 renal = system: TK-10 renal
ACHN renal = system: ACHN renal
CAKI-1 renal = system: CAKI-1 renal
A498 renal = system: A498 renal
CCRF-CEM leukemia = system: CCRF-CEM leukemia
MOLT-4 leukemia = system: MOLT-4 leukemia

Measured: growth

O=[N+]([O-])c1ccc2[nH]cc(-c3c4ccsc4cc4[nH]c5ccc([N+](=O)[O-])cc5c34)c2c1
inactive: EKVX NSCLC 29% | SN12C renal 21.7% | UO-31 renal 22.9% | TK-10 renal 30.9% | ACHN renal 24.5% | CAKI-1 renal 26.2%
active: SK-MEL-2 melanoma 2.1% | A498 renal -16.6% | CCRF-CEM leukemia 7.42% | MOLT-4 leukemia 5.22%

COc1ccc(/C(C)=C(\c2ccc(Cl)cc2)c2ccc(OCCN(C)C)cc2)cc1F
inactive: SK-MEL-2 melanoma 105% | EKVX NSCLC 81.6% | SN12C renal 70.6% | UO-31 renal 54.7% | TK-10 renal 59.1% | ACHN renal 92% | CAKI-1 renal 56.2% | A498 renal 98.5% | CCRF-CEM leukemia 40.2% | MOLT-4 leukemia 39.5%

COC(=O)/C(=C\c1ccc(OC)cc1)C(=O)N1c2ccccc2Sc2ccccc21
active: A498 renal 7.6%
inactive: SK-MEL-2 melanoma 35.5% | EKVX NSCLC 59.3% | SN12C renal 71.1% | UO-31 renal 52.6% | TK-10 renal 92.9% | ACHN renal 58.3% | CAKI-1 renal 29.4% | CCRF-CEM leukemia 43.1% | MOLT-4 leukemia 34.5%

CCOC(=O)c1c2c(c(C)n1C)-c1nn(Cc3ccc(OC)cc3)cc1CC2
inactive: SK-MEL-2 melanoma 111% | EKVX NSCLC 79.6% | SN12C renal 92.5% | UO-31 renal 91.3% | TK-10 renal 206% | ACHN renal 91.9% | CAKI-1 renal 85.2% | A498 renal 98.7% | CCRF-CEM leukemia 82.9% | MOLT-4 leukemia 69.4%

O=C(O)c1ccc(CO)o1
inactive: SK-MEL-2 melanoma 92.3% | EKVX NSCLC 105% | SN12C renal 104% | UO-31 renal 97.7% | TK-10 renal 103% | ACHN renal 105% | CAKI-1 renal 102% | A498 renal 114% | CCRF-CEM leukemia 106%

CN(CCCCCCCCNc1ccnc2ccccc12)Cc1ccc(-c2ccc(-c3ccc(C#N)cc3)s2)cc1
active: SK-MEL-2 melanoma -63.9% | EKVX NSCLC -14.3% | SN12C renal -78% | UO-31 renal -92.4% | TK-10 renal -50.1% | ACHN renal -93.6% | CAKI-1 renal -86.5% | CCRF-CEM leukemia -11.3% | MOLT-4 leukemia -32.9%
inactive: A498 renal 50.2%

O=C1C(Cl)C(c2ccccc2Cl)N1n1cnnc1 (stereo not drawn)
inactive: SK-MEL-2 melanoma 102% | EKVX NSCLC 99.8% | SN12C renal 100% | UO-31 renal 83.3% | TK-10 renal 102% | ACHN renal 96.8% | CAKI-1 renal 85.6% | A498 renal 93.9% | CCRF-CEM leukemia 98.6% | MOLT-4 leukemia 101%

COC(=O)Nc1nc2ccc(C(=O)C3CC3)cc2[nH]1
active: UO-31 renal 6.33% | A498 renal 6.47% | CCRF-CEM leukemia -22.3% | MOLT-4 leukemia -16%
inactive: SK-MEL-2 melanoma 27.9% | EKVX NSCLC 32.7% | SN12C renal 19.7% | TK-10 renal 35.5% | ACHN renal 37.1% | CAKI-1 renal 27.1%

COc1ccc(-n2sc(=O)n(Cc3ccc(COC(=O)C(C)c4ccc(CC(C)C)cc4)cc3)c2=O)cc1 (stereo not drawn)
inactive: SK-MEL-2 melanoma 89.7% | EKVX NSCLC 77.4% | SN12C renal 23.4% | TK-10 renal 10.1% | CAKI-1 renal 30.9% | A498 renal 83.3%
active: UO-31 renal -6.91% | ACHN renal -44.4% | CCRF-CEM leukemia -22.2% | MOLT-4 leukemia -18.3%

CCCCCCCCc1cc[n+](CC(=O)c2ccc(Br)cc2)cc1
inactive: EKVX NSCLC 35.7% | UO-31 renal 38.2% | CAKI-1 renal 41.4% | A498 renal 88.8%
active: SK-MEL-2 melanoma 0.325% | SN12C renal 8.54% | TK-10 renal -67.5% | ACHN renal 9.78% | CCRF-CEM leukemia 0.476%

COc1cc(C(=O)Nc2cc(O)c(CC=C(C)C)c(O)c2)cc2c1O[C@]1(C)CC[C@@H](O)C(C)(C)[C@H]1C2
inactive: SK-MEL-2 melanoma 12.9% | EKVX NSCLC 36.6% | SN12C renal 64.6% | TK-10 renal 33.2% | ACHN renal 26.4% | A498 renal 16.7%
active: UO-31 renal -1.4% | CAKI-1 renal 9.89% | CCRF-CEM leukemia 2.18% | MOLT-4 leukemia -15.7%

COc1cc(C(=O)/C=C/c2c(C(F)(F)F)nc3ccccn23)cc(OC)c1OC
inactive: TK-10 renal 11.2%
active: SK-MEL-2 melanoma -49.3% | EKVX NSCLC -0.4% | SN12C renal 3.89% | UO-31 renal -71.1% | ACHN renal -78.7% | CAKI-1 renal -25.5% | A498 renal 8.53% | CCRF-CEM leukemia 5.58% | MOLT-4 leukemia 4.22%

COc1ccc(Nc2ncc(Br)c(NCCCNC(=O)C3CCC3)n2)cc1
active: UO-31 renal -19.8% | TK-10 renal 5.53% | CAKI-1 renal 0.899%
inactive: SK-MEL-2 melanoma 42.1% | EKVX NSCLC 37.2% | SN12C renal 27.8% | ACHN renal 19.5% | A498 renal 26.1% | CCRF-CEM leukemia 17.2% | MOLT-4 leukemia 12.1%
